# Source: publication PMC8384837, “Expanding the binding specificity for RNA recognition by a PUF domain”
# Positions count from the first letter of the chain named.
# How the values were obtained:
# Assay in all cases: yeast three-hybrid, YBZ-1, SC-Leu-His + 0.5 mM 3-AT, 4 days
# Conditions in all cases: tags: N-Gal4 AD-HA kept; label: inside an RPR1-promoter hybrid RNA with tandem MS2 sites; ssRNA
# [1] = molecular target: PUM1 PUF domain R3-TFP (Homo sapiens, UniProt Q14671 828-1176, C935T;R936F;Q939P)
# Method in brief: (§1)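 The interaction score is the logarithmic change in variant frequency from input to selection. It uses log2, with a pseudocount of 1 for absent variants, and frequencies came from PCR-amplified, Illumina-sequenced repeat regions. The libraries were Pumilio-1 PUF domains randomized at the three base-contacting residues per repeat, co-expressed with matching RNA elements in strain YBZ-1 (LexA–MS2 coat fusion, HIS3 reporter). Plating lasted four days on SC-Leu (input) or SC-Leu-His + 0.5 mM 3-AT (selection).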
# [2] = molecular target: T1, PUM1 PUF domain R6-GHR (Homo sapiens, UniProt Q14671 828-1176, N1043G;Y1044H;Q1047R)
# T1 sequence: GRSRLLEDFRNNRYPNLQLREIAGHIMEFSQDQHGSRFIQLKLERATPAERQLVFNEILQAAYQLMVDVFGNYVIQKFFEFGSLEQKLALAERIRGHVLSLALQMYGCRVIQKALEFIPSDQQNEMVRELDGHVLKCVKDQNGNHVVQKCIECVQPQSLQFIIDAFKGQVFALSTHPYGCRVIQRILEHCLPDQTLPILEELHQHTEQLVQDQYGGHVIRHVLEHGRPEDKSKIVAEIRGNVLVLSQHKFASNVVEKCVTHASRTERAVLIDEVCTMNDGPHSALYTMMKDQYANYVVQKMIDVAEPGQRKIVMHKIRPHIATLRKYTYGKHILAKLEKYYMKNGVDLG
# Method in brief: as §1
# [3] = molecular target: PUM1 PUF domain R8-RRK (Homo sapiens, UniProt Q14671 828-1176, N1122R;Y1123R;Q1126K)
# Method in brief: as §1
# [4] = molecular target: PUM1 PUF domain R4-CMG (Homo sapiens, UniProt Q14671 828-1176, N971C;H972M;Q975G)
# Method in brief: as §1
# [5] = molecular target: PUM1 PUF domain R3-RQV (Homo sapiens, UniProt Q14671 828-1176, C935R;R936Q;Q939V)
# Method in brief: as §1
# [6] = molecular target: PUM1 PUF domain R5-TNG (Homo sapiens, UniProt Q14671 828-1176, C1007T;R1008N;Q1011G)
# Method in brief: as §1
# [7] = molecular target: T2, PUM1 PUF domain R6-CYQ (Homo sapiens, UniProt Q14671 828-1176, N1043C)
# T2 sequence: T1 sequence with G216C, H217Y, R220Q
# Method in brief: as §1
# [8] = molecular target: PUM1 PUF domain R5-RKN (Homo sapiens, UniProt Q14671 828-1176, C1007R;R1008K;Q1011N)
# Method in brief: as §1
sequence,measurement,setting,value
GGCUAGAACUAGUGGAUCCCCCGGCGCCCGGCGGCUCGAGCCCGGGUAAGUGUAAAUAGUCUGCAUGCCGCCGGGCGCCAUGCCUGCAGGUCGACUCUAGAAAACAUG,binding signal,[1],4.82 log2 enrichment (interaction score)
same,binding signal,[2],3.81 log2 enrichment (interaction score)
same,binding signal,[3],4.75 log2 enrichment (interaction score)
same,binding signal,[4],3.4 log2 enrichment (interaction score)
GGCUAGAACUAGUGGAUCCCCCGGCGCCCGGCGGCUCGAGCCCGGGUAAGUGUAAUUAGUCUGCAUGCCGCCGGGCGCCAUGCCUGCAGGUCGACUCUAGAAAACAUG,binding signal,[1],3.79 log2 enrichment (interaction score)
same,binding signal,[5],4.16 log2 enrichment (interaction score)
GGCUAGAACUAGUGGAUCCCCCGGCGCCCGGCGGCUCGAGCCCGGGUAAGUGCAAAUAGUCUGCAUGCCGCCGGGCGCCAUGCCUGCAGGUCGACUCUAGAAAACAUG,binding signal,[2],2.2 log2 enrichment (interaction score)
GGCUAGAACUAGUGGAUCCCCCGGCGCCCGGCGGCUCGAGCCCGGGUAAGCGUAAAUAGUCUGCAUGCCGCCGGGCGCCAUGCCUGCAGGUCGACUCUAGAAAACAUG,binding signal,[3],5.29 log2 enrichment (interaction score)
GGCUAGAACUAGUGGAUCCCCCGGCGCCCGGCGGCUCGAGCCCGGGUAAGUGUUAAUAGUCUGCAUGCCGCCGGGCGCCAUGCCUGCAGGUCGACUCUAGAAAACAUG,binding signal,[6],3.75 log2 enrichment (interaction score)
GGCUAGAACUAGUGGAUCCCCCGGCGCCCGGCGGCUCGAGCCCGGGUAAGUGAAAAUAGUCUGCAUGCCGCCGGGCGCCAUGCCUGCAGGUCGACUCUAGAAAACAUG,binding signal,[7],6 log2 enrichment (interaction score)
GGCUAGAACUAGUGGAUCCCCCGGCGCCCGGCGGCUCGAGCCCGGGUAAGUGUCAAUAGUCUGCAUGCCGCCGGGCGCCAUGCCUGCAGGUCGACUCUAGAAAACAUG,binding signal,[8],2.84 log2 enrichment (interaction score)
GGCUAGAACUAGUGGAUCCCCCGGCGCCCGGCGGCUCGAGCCCGGGUAAGUGUACAUAGUCUGCAUGCCGCCGGGCGCCAUGCCUGCAGGUCGACUCUAGAAAACAUG,binding signal,[4],2.47 log2 enrichment (interaction score)
